In the supplement of paper PMC11732987, “Enantioselective OTUD7B fragment discovery through chemoproteomics screening and high-throughput optimisation” (Communications Chemistry, 2025):

How the values were obtained:
Experiment in all cases: log2 ratio of Biotin-Ahx-Ub-VS probe labelling (fragment/DMSO); higher = less target engagement (more negative = stronger competition), active = hit call of the paper (q ≤ 0.05, log2 ratio ≤ -1)
Conditions in all cases: compound concentration: 200 uM; treatment time: 3 h
[1] = molecular target: T1, OTUD6B (UniProt Q8N6M0)
T1 sequence (whole entry): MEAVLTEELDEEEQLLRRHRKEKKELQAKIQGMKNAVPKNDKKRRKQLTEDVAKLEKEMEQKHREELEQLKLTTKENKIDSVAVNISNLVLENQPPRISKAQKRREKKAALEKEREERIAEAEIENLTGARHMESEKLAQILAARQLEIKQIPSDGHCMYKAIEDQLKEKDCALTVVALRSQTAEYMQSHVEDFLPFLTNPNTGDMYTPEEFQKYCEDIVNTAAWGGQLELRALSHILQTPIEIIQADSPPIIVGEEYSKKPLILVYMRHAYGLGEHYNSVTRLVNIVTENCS
Summary of the method: (§1)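 Lysate from HEK293T cells, 495 µg per sample in Tris/CHAPS/IGEPAL buffer with protease inhibitors, was treated for 3 h in triplicate with fragment at 200 µM or vehicle. Biotin-Ahx-Ub-VS was next added at 0.5 µM final for 1 h. The labelled DUBs were enriched with NeutrAvidin, digested with LysC and trypsin, and run by diaPASEF LC-MS/MS, with values given as average log2 fragment/vehicle ratios by unpaired t-test on global-median-normalised Spectronaut quantities of proteins with ≥2 unique peptides.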

[2] = molecular target: T2, OTUD7B (UniProt Q6GQQ9)
T2 sequence (whole entry): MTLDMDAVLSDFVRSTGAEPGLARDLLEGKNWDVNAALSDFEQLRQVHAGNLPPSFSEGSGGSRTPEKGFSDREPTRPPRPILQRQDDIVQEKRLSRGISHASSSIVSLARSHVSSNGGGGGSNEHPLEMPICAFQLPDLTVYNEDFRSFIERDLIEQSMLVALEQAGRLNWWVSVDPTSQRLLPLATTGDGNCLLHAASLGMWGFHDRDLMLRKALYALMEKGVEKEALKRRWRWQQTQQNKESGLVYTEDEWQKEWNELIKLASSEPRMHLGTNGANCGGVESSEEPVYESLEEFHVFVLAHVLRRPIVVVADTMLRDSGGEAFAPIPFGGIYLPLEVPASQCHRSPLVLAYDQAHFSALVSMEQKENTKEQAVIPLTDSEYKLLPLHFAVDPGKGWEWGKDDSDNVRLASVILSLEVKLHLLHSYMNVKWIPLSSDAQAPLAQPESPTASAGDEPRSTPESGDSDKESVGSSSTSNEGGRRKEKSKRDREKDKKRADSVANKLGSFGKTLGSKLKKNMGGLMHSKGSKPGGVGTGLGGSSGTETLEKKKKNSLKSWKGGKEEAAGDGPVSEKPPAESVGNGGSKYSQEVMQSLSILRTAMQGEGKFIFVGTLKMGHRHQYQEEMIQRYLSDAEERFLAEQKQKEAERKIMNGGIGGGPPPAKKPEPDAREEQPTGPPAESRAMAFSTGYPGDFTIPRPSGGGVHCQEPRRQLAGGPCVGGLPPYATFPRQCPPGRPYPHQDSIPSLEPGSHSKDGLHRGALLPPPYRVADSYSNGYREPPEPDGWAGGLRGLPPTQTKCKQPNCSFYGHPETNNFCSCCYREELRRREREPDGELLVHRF
Summary of the method: as §1

[3] = molecular target: PRPF8 (UniProt Q6P2Q9)
Summary of the method: as §1

[4] = molecular target: T3, PSMD7 (UniProt P51665)
T3 sequence (whole entry): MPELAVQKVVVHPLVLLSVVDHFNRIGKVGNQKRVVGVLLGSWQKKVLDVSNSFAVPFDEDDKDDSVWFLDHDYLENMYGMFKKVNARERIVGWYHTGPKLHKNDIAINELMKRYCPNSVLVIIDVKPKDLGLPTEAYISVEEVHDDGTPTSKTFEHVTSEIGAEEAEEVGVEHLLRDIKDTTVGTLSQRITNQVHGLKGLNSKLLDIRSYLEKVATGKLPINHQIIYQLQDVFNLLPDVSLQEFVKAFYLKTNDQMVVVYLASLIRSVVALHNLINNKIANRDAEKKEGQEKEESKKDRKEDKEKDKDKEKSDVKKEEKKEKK
Summary of the method: as §1

[5] = molecular target: UCHL1 (UniProt P09936)
UCHL1, sequence (P09936 whole entry, looked up): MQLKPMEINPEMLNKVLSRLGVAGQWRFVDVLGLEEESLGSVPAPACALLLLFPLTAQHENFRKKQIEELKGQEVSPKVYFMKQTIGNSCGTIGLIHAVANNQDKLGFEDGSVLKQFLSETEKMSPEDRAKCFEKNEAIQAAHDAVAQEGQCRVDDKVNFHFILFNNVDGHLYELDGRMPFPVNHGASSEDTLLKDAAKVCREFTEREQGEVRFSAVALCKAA
Summary of the method: as §1

[6] = molecular target: T4, UCHL3 (UniProt P15374)
T4 sequence (whole entry): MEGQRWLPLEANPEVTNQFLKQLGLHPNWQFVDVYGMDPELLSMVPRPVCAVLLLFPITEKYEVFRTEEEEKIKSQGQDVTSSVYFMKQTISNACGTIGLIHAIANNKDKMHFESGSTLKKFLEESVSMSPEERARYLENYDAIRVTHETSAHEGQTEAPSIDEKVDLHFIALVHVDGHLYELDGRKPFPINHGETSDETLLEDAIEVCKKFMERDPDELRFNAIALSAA
Summary of the method: as §1

[7] = molecular target: T5, UCHL5 (UniProt Q9Y5K5)
T5 sequence (whole entry): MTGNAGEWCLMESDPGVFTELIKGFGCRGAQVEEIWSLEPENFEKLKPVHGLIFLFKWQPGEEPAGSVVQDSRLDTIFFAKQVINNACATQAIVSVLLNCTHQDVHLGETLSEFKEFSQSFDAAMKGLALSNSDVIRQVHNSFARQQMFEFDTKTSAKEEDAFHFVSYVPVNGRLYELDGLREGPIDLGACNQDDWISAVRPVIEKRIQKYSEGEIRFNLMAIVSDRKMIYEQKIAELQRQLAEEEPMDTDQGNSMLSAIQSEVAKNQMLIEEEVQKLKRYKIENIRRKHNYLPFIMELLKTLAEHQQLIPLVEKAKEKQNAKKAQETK
Summary of the method: as §1

[8] = molecular target: USP10 (UniProt Q14694)
USP10, sequence (Q14694 whole entry): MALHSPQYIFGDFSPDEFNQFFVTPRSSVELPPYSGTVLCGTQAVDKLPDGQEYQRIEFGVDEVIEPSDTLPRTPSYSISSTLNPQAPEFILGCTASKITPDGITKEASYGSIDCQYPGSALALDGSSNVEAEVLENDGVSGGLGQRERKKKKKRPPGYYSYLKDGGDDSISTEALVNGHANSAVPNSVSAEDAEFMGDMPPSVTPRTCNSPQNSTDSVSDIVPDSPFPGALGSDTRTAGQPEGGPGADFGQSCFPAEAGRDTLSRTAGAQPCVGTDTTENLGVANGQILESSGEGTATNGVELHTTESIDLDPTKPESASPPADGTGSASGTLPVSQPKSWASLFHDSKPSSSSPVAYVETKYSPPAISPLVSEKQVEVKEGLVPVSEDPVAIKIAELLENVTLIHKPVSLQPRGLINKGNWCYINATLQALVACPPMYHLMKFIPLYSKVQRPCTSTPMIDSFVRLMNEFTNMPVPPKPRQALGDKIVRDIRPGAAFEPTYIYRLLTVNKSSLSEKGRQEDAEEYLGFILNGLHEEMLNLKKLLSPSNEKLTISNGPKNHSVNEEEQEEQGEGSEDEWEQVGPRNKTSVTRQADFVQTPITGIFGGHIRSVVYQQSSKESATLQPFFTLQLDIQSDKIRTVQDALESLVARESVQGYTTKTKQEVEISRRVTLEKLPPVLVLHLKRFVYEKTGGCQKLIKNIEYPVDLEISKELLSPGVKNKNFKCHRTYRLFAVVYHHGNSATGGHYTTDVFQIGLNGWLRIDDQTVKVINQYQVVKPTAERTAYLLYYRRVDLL
Summary of the method: as §1

[9] = molecular target: T6, USP15 (UniProt Q9Y4E8)
T6 sequence (whole entry): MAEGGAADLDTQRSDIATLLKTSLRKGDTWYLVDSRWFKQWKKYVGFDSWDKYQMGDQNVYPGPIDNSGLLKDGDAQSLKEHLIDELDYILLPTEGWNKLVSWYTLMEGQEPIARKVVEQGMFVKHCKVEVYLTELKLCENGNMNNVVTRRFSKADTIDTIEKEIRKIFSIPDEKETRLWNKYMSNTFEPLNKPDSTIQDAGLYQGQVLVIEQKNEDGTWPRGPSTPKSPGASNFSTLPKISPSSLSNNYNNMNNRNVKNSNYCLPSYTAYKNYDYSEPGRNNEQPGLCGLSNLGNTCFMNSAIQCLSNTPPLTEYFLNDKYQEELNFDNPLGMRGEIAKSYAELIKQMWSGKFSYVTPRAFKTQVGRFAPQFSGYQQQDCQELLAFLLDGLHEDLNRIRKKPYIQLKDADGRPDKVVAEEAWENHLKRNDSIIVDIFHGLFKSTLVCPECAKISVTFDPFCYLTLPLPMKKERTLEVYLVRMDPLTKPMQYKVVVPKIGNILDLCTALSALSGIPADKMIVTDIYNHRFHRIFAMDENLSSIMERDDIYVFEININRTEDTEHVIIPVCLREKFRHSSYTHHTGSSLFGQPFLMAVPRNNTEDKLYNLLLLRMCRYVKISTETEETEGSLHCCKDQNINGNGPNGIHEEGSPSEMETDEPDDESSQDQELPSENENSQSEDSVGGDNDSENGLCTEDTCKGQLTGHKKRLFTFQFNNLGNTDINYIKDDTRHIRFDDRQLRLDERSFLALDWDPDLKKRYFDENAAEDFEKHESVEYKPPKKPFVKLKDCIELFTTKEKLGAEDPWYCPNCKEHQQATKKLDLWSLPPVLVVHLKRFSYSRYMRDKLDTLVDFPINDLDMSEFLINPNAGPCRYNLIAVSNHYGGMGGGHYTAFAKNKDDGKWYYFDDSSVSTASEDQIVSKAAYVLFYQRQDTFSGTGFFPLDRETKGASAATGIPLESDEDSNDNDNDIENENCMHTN
Summary of the method: as §1

[10] = molecular target: USP16 (UniProt Q9Y5T5)
USP16, sequence (Q9Y5T5 whole entry, looked up): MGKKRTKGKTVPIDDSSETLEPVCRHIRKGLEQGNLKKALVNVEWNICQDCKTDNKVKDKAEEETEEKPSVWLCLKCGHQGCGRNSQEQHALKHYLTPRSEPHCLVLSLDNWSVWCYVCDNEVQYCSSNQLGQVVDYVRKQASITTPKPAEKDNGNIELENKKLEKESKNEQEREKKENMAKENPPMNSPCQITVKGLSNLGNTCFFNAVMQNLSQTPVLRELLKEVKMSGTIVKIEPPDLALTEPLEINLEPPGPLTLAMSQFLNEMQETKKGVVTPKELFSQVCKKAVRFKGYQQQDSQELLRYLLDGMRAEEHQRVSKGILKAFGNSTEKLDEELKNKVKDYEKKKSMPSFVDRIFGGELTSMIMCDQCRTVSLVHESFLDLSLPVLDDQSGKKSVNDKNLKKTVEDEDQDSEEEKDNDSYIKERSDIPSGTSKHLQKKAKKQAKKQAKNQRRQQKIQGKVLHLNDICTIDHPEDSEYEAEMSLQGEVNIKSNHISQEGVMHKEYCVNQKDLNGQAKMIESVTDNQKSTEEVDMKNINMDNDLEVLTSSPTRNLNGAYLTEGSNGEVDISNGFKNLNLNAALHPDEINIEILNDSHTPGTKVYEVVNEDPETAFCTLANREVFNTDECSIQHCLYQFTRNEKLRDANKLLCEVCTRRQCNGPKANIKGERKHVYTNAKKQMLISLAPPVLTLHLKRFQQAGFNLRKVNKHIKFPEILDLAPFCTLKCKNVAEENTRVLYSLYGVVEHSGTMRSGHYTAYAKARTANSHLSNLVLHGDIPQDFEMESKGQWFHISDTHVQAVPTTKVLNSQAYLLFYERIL
Summary of the method: as §1

Measured: log2 ratio of Biotin-Ahx-Ub-VS probe labelling

CCCn1nccc1NC(=O)CCl
active: [2] -1.42
inactive: [1] 0.0729 | [3] 0.193 | [4] -0.254 | [5] -0.343 | [6] 0.0705 | [7] -0.074 | [8] -0.0888 | [9] -0.238 | [10] -0.307
